Test results published in PubChem BioAssay (EPA / NIEHS).
Calls of active or inactive are those of the source. The calls were made as follows: active = hit-call score of the fitted dose curve at least 0.9, where 1 is the maximum; inactive = score below 0.9.

Legend:
[1] = ATG_GLI_CIS: Attagene CIS-FACTORIAL HepG2 Assay for human Zinc Finger Protein GLI1 (AID 2282945); conditions: HepG2, Attagene cis-factorial reporter mRNA, GLI element; actives raise or lower the signal
Outline: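 HepG2 cells transiently transfected with cis-promoter multiplexed reporter units report endogenous transcription factor activity. After 24 h chemical exposure, reporter mRNA was quantified by RT-PCR, 6-FAM labelling, HpaI digestion and capillary electrophoresis, with bidirectional fitting against DMSO.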

[2] = target: Bile acid receptor (Homo sapiens) (UniProt Q96RI1); experiment: ATG_IR1_CIS: Attagene CIS-FACTORIAL HepG2 Assay for human Nuclear Receptor Subfamily 1 Group H Member 4 (NR1H4), IR1 submotif (AID 2282946); conditions: IR1 reporter transcription, actives raise or lower the signal
Bile acid receptor (Homo sapiens), sequence (Q96RI1 whole entry, looked up): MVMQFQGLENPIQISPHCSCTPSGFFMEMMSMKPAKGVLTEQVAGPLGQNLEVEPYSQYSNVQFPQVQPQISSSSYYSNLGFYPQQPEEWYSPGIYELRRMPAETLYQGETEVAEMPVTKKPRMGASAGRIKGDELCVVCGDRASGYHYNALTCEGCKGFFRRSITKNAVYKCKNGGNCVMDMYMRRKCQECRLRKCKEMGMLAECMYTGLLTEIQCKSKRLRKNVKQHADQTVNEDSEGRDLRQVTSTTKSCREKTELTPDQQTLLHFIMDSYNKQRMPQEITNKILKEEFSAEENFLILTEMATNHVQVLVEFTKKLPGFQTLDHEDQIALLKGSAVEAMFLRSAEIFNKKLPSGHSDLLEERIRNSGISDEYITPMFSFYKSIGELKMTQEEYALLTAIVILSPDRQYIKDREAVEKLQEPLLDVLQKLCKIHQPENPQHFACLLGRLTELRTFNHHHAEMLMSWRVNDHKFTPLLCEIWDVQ
Outline: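 Transient MRTU transfection, HepG2; 24 h dosing; RNA → RT-PCR → 6-FAM primer extension → HpaI digest → capillary electrophoresis fluorescence. Gain/loss of signal fitted relative to DMSO.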

[3] = ATG_ISRE_CIS: Attagene CIS-FACTORIAL HepG2 Assay for human Interferon Regulatory Factor 1 (IRF1) binding to an Interferon-Stimulated Response Element (ISRE) (AID 2282948); conditions: HepG2 ISRE cis-reporter (Attagene), mRNA transcription readout; actives raise or lower the signal
Outline: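 Transfected HepG2 (multiple reporter transcription units, cis elements) dosed 24 h. RNA → oligo(dT) RT → PCR → 6-FAM primer extension → HpaI → CE. DMSO = negative control/baseline.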

[4] = ATG_M_32_CIS: Attagene CIS-FACTORIAL HepG2 Assay for M32 Transcription Factor (Internal Marker) (AID 2282949); conditions: HepG2 Attagene cis-factorial M32 reporter, mRNA; actives raise or lower the signal;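 also: background control marker of the multiplexed CIS panel rather than a real target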
Outline: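 Fluorescent capillary electrophoresis peaks of HpaI-digested, FAM-labelled RT-PCR reporter products give the signal. Source: transiently transfected human liver HepG2 cells, 24 h after chemical dosing; bidirectional fitting against DMSO.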

[5] = ATG_M_06_CIS: Attagene CIS-FACTORIAL HepG2 Assay for M06 Transcription Factor (Internal Marker) (AID 2282950); conditions: HepG2 Attagene CIS-FACTORIAL M06 internal marker reporter; actives raise or lower the signal
Outline: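 Read-out is fluorescence of labelled reporter cDNA fragments resolved by capillary electrophoresis after RT-PCR. Cells: HepG2 carrying transfected cis-promoter reporter units, treated 24 h. Gain or loss of signal fitted relative to DMSO.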

[6] = target: Hypoxia-inducible factor 1-alpha (Homo sapiens) (UniProt Q16665); experiment: ATG_HIF1a_CIS: Attagene CIS-FACTORIAL HepG2 Assay for human Hypoxia Inducible Factor 1 (HIF1A) (AID 2282951); conditions: HepG2 Attagene cis-factorial HIF1a reporter transcription; actives raise or lower the signal
Hypoxia-inducible factor 1-alpha (Homo sapiens), sequence (Q16665 whole entry, looked up): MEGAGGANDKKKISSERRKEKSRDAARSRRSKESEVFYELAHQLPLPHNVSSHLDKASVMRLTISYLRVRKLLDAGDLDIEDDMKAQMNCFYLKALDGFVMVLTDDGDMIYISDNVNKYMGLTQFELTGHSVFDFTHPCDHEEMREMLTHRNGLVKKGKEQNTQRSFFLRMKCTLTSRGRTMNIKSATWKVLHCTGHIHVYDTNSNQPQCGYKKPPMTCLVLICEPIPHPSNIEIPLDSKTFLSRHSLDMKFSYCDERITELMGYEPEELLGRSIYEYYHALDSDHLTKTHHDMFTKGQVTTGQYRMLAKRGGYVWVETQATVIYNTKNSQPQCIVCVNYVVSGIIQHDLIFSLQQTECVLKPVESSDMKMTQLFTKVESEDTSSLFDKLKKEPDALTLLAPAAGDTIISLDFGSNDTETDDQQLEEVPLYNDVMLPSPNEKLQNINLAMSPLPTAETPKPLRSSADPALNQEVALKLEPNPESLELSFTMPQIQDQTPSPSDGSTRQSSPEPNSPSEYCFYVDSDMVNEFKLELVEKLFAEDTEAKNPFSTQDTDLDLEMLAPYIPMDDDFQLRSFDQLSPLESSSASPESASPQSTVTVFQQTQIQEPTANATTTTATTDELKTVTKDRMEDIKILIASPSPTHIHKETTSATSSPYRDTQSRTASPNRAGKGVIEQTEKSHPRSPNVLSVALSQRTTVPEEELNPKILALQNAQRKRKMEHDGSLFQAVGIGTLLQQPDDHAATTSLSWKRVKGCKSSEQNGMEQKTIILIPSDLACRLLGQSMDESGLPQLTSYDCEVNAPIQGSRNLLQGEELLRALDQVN
Outline: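 Dosed 24 h, transfected HepG2 cells yielded total RNA whose reporter transcripts were RT-PCR-amplified and sized by capillary electrophoresis using fluorescent labelling; DMSO defined baseline, with gain and loss of signal both fitted.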

[7] = target: Heat shock factor protein 1 (Homo sapiens) (UniProt Q00613); experiment: ATG_HSE_CIS: Attagene CIS-FACTORIAL HepG2 Assay for human Heat Shock Transcription Factor 1 (HSE) (AID 2282953); conditions: HepG2 HSE cis-reporter, Attagene RNA transcription; actives raise or lower the signal
Heat shock factor protein 1 (Homo sapiens), sequence (Q00613 whole entry, looked up): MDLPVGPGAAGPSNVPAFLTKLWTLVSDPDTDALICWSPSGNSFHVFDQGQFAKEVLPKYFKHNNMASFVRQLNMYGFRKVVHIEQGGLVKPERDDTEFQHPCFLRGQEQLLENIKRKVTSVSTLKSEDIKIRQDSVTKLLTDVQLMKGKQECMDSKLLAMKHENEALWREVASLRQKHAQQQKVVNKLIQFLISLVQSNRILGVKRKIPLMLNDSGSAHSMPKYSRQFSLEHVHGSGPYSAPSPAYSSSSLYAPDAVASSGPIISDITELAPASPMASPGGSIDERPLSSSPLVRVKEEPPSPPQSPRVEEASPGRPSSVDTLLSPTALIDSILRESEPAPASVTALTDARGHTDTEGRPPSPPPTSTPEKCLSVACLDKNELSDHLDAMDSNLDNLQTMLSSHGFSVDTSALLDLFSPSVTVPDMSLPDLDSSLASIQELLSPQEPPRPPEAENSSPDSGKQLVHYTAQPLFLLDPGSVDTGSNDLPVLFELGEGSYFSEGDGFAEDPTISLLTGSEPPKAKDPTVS
Outline: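 HepG2, transient MRTU transfection, cis-promoter reporters (endogenous TF activity). 24 h compound. RNA → oligo(dT) RT → PCR → 6-FAM primer extension → HpaI cut → CE. Bidirectional fit vs DMSO.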

[8] = ATG_PBREM_CIS: Attagene CIS-FACTORIAL HepG2 Assay for human Phenobarbital-responsive Enhancer Module (PBREM) (AID 2282955); conditions: HepG2 PBREM cis-reporter, Attagene multiplexed transcription; actives raise or lower the signal
Outline: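 Transfected liver-derived HepG2 cells exposed 24 h; PBREM reporter transcript quantified via RT-PCR and capillary electrophoresis, with activity in either direction referenced to DMSO.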

[9] = target: Paired box protein Pax-6 (Homo sapiens) (UniProt P26367); experiment: ATG_Pax6_CIS: Attagene CIS-FACTORIAL HepG2 Assay for human Paired Box 6 (PAX6) (AID 2282956); conditions: HepG2 CIS-FACTORIAL PAX6 reporter transcription, RNA readout; actives raise or lower the signal
Paired box protein Pax-6 (Homo sapiens), sequence (P26367 whole entry, looked up): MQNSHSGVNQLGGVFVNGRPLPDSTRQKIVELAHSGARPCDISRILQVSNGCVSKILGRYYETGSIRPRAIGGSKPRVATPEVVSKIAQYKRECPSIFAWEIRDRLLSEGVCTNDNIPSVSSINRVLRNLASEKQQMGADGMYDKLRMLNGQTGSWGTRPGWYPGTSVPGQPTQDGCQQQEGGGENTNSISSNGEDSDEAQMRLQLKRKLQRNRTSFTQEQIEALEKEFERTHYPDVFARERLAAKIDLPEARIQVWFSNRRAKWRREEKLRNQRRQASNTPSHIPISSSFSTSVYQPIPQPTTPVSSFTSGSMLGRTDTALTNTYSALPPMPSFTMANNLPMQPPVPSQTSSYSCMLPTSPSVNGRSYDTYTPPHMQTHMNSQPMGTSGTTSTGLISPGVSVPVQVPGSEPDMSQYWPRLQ
Outline: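 Transient MRTU transfection of HepG2 → compound exposure 24 h → TriZol RNA, oligo(dT) RT → PCR, 6-FAM primer extension, HpaI cut → capillary electrophoresis; activity fitted both directions against DMSO.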

[10] = ATG_PXRE_CIS: Attagene CIS-FACTORIAL HepG2 Assay for human Pregnane X Receptor Element (PXRE) (AID 2282957); conditions: HepG2 Attagene CIS-FACTORIAL PXRE reporter, mRNA; actives raise or lower the signal
Outline: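 HepG2 cells transiently transfected with cis-element-driven multiplexed reporter units; after 24 h chemical exposure, reporter mRNA measured by RT-PCR, 6-FAM labelling, HpaI digestion and capillary electrophoresis. Bidirectional fitting relative to DMSO.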

[11] = ATG_PPRE_CIS: Attagene CIS-FACTORIAL HepG2 Assay for human Peroxisome Proliferator-activated Response Element (PPRE) (AID 2282958); conditions: HepG2 PPRE cis-element reporter, Attagene transcription factor profiling; actives raise or lower the signal
Outline: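 Measured endpoint: PPRE-controlled reporter mRNA, detected by RT-PCR and capillary electrophoresis fluorescence, from transiently transfected HepG2 cells 24 h after dosing. Curves fitted in both directions using DMSO baseline.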

[12] = ATG_RORE_CIS: Attagene CIS-FACTORIAL HepG2 Assay for human RAR-related Orphan Receptor Element (RORE) (AID 2282959); conditions: HepG2 Attagene cis-factorial RORE reporter, mRNA; actives raise or lower the signal
Outline: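 Transiently transfected HepG2 reporter cells were treated 24 h. Reporter transcripts were detected by RT-PCR and capillary electrophoresis, with bidirectional fitting against DMSO.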

[13] = ATG_Sox_CIS: Attagene CIS-FACTORIAL HepG2 Assay for human SRY-box transcription factor (SOX) (AID 2282960); conditions: HepG2 Attagene cis-factorial SOX reporter, mRNA; actives raise or lower the signal
Outline: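 Gain- or loss-of-signal endpoint, fitted bidirectionally with DMSO as negative control. Based on reporter mRNA from transfected HepG2 cells harvested 24 h post-treatment and quantified via RT-PCR and capillary electrophoresis.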

[14] = target: Transcription factor Sp1 (Homo sapiens) (UniProt P08047); experiment: ATG_Sp1_CIS: Attagene CIS-FACTORIAL HepG2 Assay for human Specificity Protein 1 (Sp1) (AID 2282961); conditions: HepG2 Sp1 cis-reporter transcription, actives raise or lower the signal
Transcription factor Sp1 (Homo sapiens), sequence (P08047 whole entry, looked up, the tested form may be a part): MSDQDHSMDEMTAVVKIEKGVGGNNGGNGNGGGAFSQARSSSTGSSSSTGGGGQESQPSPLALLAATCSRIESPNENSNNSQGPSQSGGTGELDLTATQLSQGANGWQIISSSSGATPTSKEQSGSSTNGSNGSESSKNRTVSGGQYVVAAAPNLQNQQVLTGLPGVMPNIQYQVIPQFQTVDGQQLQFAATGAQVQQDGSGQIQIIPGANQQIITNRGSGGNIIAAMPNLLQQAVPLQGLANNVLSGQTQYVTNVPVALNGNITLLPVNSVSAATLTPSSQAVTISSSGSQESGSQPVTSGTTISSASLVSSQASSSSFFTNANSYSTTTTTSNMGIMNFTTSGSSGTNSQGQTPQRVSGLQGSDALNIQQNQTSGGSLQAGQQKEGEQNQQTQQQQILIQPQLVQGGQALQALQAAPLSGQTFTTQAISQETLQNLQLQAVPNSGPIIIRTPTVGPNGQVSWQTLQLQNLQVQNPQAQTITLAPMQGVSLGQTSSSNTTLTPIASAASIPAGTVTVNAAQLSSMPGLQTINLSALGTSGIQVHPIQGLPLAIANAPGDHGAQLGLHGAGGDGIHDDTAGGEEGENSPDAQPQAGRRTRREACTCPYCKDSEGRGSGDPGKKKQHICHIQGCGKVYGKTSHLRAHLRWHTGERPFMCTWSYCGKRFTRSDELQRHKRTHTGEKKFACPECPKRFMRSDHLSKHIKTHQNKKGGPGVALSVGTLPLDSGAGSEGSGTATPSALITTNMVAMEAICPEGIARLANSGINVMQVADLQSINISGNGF
Outline: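 Endpoint reflects endogenous Sp1 transcriptional activity, not an exogenous fusion protein: HepG2 cells with transfected cis-regulated reporters, 24 h dosing, RT-PCR/capillary electrophoresis mRNA read-out, DMSO-normalised bidirectional fit.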

[15] = ATG_SREBP_CIS: Attagene CIS-FACTORIAL HepG2 Assay for human Sterol Regulatory Element Binding (SREBP) (AID 2282962); conditions: HepG2 Attagene cis-factorial SREBP reporter, mRNA; actives raise or lower the signal
Outline: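 Transfected HepG2 (cis-regulated reporter library, endogenous TFs) → compound 24 h → total RNA → oligo(dT) RT → reporter-specific PCR → FAM primer extension, HpaI cut → CE fluorescence. Fit bidirectional vs DMSO.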

[16] = target: Hepatocyte nuclear factor 6 (Homo sapiens) (UniProt Q9UBC0); experiment: ATG_HNF6_CIS: Attagene CIS-FACTORIAL HepG2 Assay for human Hepatocyte Nuclear Factor 6 (HNF6) (AID 2282952); conditions: HepG2 Attagene cis-factorial HNF6 reporter transcription; actives raise or lower the signal
Hepatocyte nuclear factor 6 (Homo sapiens), sequence (Q9UBC0 whole entry, looked up, the tested form may be a part): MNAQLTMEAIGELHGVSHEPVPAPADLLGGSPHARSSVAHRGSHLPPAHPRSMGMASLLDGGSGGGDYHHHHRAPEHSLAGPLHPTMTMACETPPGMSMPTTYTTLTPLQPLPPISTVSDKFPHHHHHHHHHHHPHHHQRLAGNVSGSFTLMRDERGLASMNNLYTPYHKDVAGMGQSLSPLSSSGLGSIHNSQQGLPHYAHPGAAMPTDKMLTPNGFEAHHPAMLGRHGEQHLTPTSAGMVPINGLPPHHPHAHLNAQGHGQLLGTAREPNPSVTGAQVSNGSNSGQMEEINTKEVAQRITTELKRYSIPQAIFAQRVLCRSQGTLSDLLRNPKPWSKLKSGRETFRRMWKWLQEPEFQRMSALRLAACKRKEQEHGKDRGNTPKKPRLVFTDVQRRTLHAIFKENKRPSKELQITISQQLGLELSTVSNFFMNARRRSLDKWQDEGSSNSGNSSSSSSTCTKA
Outline: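 HepG2 cells transiently transfected with cis-element-driven multiplexed reporter units measuring endogenous transcription factor activity. After 24 h exposure, reporter mRNA quantified by RT-PCR, FAM-labelled fragments and capillary electrophoresis; bidirectional fitting versus DMSO.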

[17] = ATG_MRE_CIS: Attagene CIS-FACTORIAL HepG2 Assay for human Metal Responsive Element (MRE) (AID 2282954); conditions: HepG2 MRE cis-reporter transcription, Attagene multiplex; actives raise or lower the signal
Outline: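 Step one: transfect HepG2 with cis-regulated reporter units. Step two: dose 24 h. Step three: isolate RNA, RT-PCR, 6-FAM label, HpaI digest, capillary electrophoresis. Fit bidirectionally to DMSO.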

[18] = target: Signal transducer and activator of transcription 3 (Homo sapiens) (UniProt P40763); experiment: ATG_STAT3_CIS: Attagene CIS-FACTORIAL HepG2 Assay for human Signal Transducer and Activator of Transcription 3 (STAT3) (AID 2282963); conditions: HepG2, Attagene cis-factorial STAT3 reporter transcription; actives raise or lower the signal
Signal transducer and activator of transcription 3 (Homo sapiens), sequence (P40763 whole entry, looked up): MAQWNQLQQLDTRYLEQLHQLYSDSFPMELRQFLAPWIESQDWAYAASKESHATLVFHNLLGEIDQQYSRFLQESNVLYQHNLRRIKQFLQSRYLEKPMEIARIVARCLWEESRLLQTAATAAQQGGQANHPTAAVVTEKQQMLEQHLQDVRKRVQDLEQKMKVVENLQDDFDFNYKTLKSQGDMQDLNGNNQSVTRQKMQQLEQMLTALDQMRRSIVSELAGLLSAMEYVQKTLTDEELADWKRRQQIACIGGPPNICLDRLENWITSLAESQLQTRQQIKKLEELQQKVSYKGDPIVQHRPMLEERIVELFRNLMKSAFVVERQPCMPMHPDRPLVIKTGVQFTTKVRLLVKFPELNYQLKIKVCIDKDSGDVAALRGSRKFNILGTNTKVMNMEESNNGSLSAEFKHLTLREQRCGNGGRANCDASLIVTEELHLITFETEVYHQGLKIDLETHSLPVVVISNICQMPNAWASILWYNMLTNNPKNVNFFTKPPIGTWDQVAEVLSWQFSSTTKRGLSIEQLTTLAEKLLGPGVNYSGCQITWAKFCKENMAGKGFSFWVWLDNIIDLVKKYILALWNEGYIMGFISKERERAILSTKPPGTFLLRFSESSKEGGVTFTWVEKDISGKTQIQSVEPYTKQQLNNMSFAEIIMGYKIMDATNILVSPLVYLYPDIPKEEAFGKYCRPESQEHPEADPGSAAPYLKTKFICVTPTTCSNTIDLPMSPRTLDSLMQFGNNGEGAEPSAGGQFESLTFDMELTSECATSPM
Outline: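 Transcript-level reporter assay. HepG2 transient MRTU transfection, 24 h exposure, fluorescence detection after RT-PCR and CE; DMSO baseline.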

[19] = ATG_TA_CIS: Attagene CIS-FACTORIAL HepG2 Assay for human TA Basal Promoter (AID 2282964); conditions: HepG2 Attagene CIS-factorial TA basal promoter reporter; actives raise or lower the signal
Outline: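 Read-out: fluorescent reporter-transcript fragments resolved by capillary electrophoresis after RT-PCR and HpaI digestion. Source: HepG2 cells carrying transiently transfected multi-reporter cis constructs, treated 24 h. Endpoint fitted bidirectionally relative to DMSO.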

[20] = ATG_GRE_CIS: Attagene CIS-FACTORIAL HepG2 Assay for human Glucocorticoid Response Elements (GRE) (AID 2282947); conditions: HepG2 GRE cis-reporter, Attagene multiplex mRNA; actives raise or lower the signal
Outline: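 Following 24 h chemical exposure of transiently transfected HepG2 cells, total RNA was reverse-transcribed and reporter cDNA amplified, fluorescently labelled and sized by capillary electrophoresis. Signal gain or loss was fitted relative to DMSO vehicle.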

Measured: AC50

O=C(O)c1cc(O)c2ccccc2c1O
active: [1] 33.4 µM | [2] 33.4 µM | [6] 48.9 µM | [10] 0.944 µM
not listed: [16] | [17] | [18] | [19] | [20]
inactive: all other assays above

COc1cc(O)c(C(=O)c2ccccc2)cc1S(=O)(=O)O
not listed: [3] | [11] | [13] | [20]
inactive: all other assays above

C=CC(=O)OCCCCCCCC(C)C
active: [2] 91.4 µM | [6] 71.8 µM | [10] 7.99 µM | [11] 71.1 µM | [12] 100 µM
not listed: [7] | [8] | [17] | [20]
inactive: all other assays above

O=C(O)CC(C(=O)O)S(=O)(=O)O (configuration not stated)
not listed: [2] | [13] | [18] | [19]
inactive: all other assays above

COc1ccc(-c2coc3cc(O)cc(O)c3c2=O)cc1
active: [7] 174 µM | [17] 138 µM | [10] 24.9 µM | [11] 100 µM
not listed: [2] | [12]
inactive: all other assays above

c1ccc(Nc2cccc3ccccc23)cc1
active: [1] 54 µM | [3] 24.8 µM | [16] 51.8 µM | [7] 53.8 µM | [17] 49.7 µM | [9] 33.4 µM | [10] 8.67 µM | [13] 48.1 µM | [14] 47.1 µM | [15] 60.4 µM
inactive: [20] | [4] | [5] | [6] | [8] | [12] | [18] | [19]

COc1cc(C)ccc1O
not listed: [2] | [9]
inactive: all other assays above
